Measurements taken from the supplement of paper PMC6555819.

These sequences were tested on VDR:RXRa (NR concentration 270 nM, RXRa partner concentration 90 nM) (assay: PBM binding z-score (relative to random genomic background probes); higher = stronger binding; sequences stand for … in GC…GCGATTGACAGCGTAGAATGAAGG).
Method: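 Protein-binding microarray (Agilent 4x180K custom design, double-stranded 60-nt probes: 5' GC cap, 34-nt variable region, 24-nt constant primer region; full probe sequence given). Purified or IVT nuclear receptor:RXRα heterodimers (3:1 NR:RXRα, mostly 270:90 nM) or homodimers were incubated for 1 h in PBS with 2% milk and no ligand, then detected with Alexa488 antibodies. Fluorescence from o1-orientation probes (~5 replicates averaged) was converted to z-scores against 500 random hg19 background probes. Variable regions are seed direct-repeat (DR0–DR5) sites, all their single-nucleotide variants and half-site ablations.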
TCAGGCAGGTGAAGGTAACTCAGGTACGCAGTCG was tested, and the PBM binding z-score was 0.269. In the case of TGTCAAAGTTCAAAGGTAACTTAAGTATCCACAC, the PBM binding z-score is reported as 5.09. ACTATTAATTGACTTAGGGCAACCGATACGACGC was tested, and the PBM binding z-score was 0.425. Work on CTACCAAGGTGAACAAGGTCGTTGACTACTATTC yielded a PBM binding z-score of 6.23. TCTGCTAGGTCAACGATGGTCAGATAATCTGCTA was tested, and the PBM binding z-score was 1.78. Sequence CAGCCTAGGTCAGAGCCAGTATAGGAGGAACGTT has a PBM binding z-score of 0.207. TGAATGAGGTTATAAGATCAGGGTACGTTGCAAA showed a PBM binding z-score of 1.79. In the case of AGTCAAAGTTCAGCTAGGTAACGTAAGATATGCT, the PBM binding z-score is reported as 3.03. Sequence ATCTCTAGGTAATAAGTTCAGTGAAAGAGAGGAC has a PBM binding z-score of 1.9. Work on CCCTACGGGTCACGAGGTTATAGCACGACGAGCG yielded a PBM binding z-score of 5.13. GCTCTTAGTTGAAAGGGCAACCGAATGATTCTCG was tested, and the PBM binding z-score was 0.445. TCTATTAGTTGAAGGGCAACCTACGAGTCCGTTT showed a PBM binding z-score of 0.986. In the case of TCTTGTAGAACAAAGGTTAAGAAAGCCGAAGCCT, the PBM binding z-score is reported as 1.18. In the case of CCGACTGGGGCATAAGATTACCATAAGCCAGCCC, the PBM binding z-score is reported as -0.534. Sequence ACAGACAGGTGAGTGAAGGTAACTGAGCTGGACG has a PBM binding z-score of -0.202. With ATATGTAGGTGAGCTGGGGTCATTCAGACTAGGC the PBM binding z-score was 5.66. For TGTCAAAGTTCAAAGGTAACGTATGTATCCACAC, the PBM binding z-score was 5.14. Sequence GAGACAGGGTCAGCTAGAGGCCAGAGTATGGAAA has a PBM binding z-score of 3.22. With TAGCCTAGGTCAGATCGGGCCAGTAAACGCTATA the PBM binding z-score was 0.5. For GCTTGTAGAACAAGGTTAAGAAAGACTAAGCTAA, the PBM binding z-score was 0.106. Sequence AGAACGAGGGCAATTAGTTGATAGCACGGGTGGC has a PBM binding z-score of 1.13. Sequence TCTTGTAGATCAAGCAAGTTAAGAAAGCCTGAGT has a PBM binding z-score of 0.328. For ATCGAAAGGTCGACGAGGTGAGTATCCACCGTTT, the PBM binding z-score was 5.24. GCTTACGGGTCAAAGGTTATCGCATGAATAGAAT showed a PBM binding z-score of 5.72. GCTTGTAGATCAATGTTAAGAAAGACTAAGCTAA was tested, and the PBM binding z-score was -0.368. In the case of GGAACGACGGCATTCGAGTTGATAGCATGGCGAT, the PBM binding z-score is reported as -0.42. With CGTCCAAGGTCATAGGAGGTCAGTCAAGACAGAT the PBM binding z-score was 6.72. TCATATAGGTAAAGAGGTGAAAGTCCGTAAGTTA showed a PBM binding z-score of 1.45. Sequence CGTCCTAGGTCAGAGAGGTCAGTGAATGCCGAGT has a PBM binding z-score of 6.8. CTACCAAGGCGAACAAGGTCGTTGATTACTATTC was tested, and the PBM binding z-score was 2.59. TCATATAGGCAAATGCTAGGTGAAAGTCCGATCT gave a PBM binding z-score of 0.571. Sequence CCTGCTAGGTCATGGTCAGCTAGTCTACAGTATG has a PBM binding z-score of 1.65. Sequence TCTTGTAGATCAGTAGAGGTTAAGAAAGTGCGCT has a PBM binding z-score of 1.51. GCTTACGGCTCAAAGGTTATAGCATGAATAGAAT was tested, and the PBM binding z-score was 0.88. In the case of ATCTCTAGGTAAAGATAGTTGAGTGAATGCAAAT, the PBM binding z-score is reported as 0.375. For TCGAGTAGGTTAGTCAGGGCATTCAGCCAACATA, the PBM binding z-score was 2.59. Work on CTTCCAAGGTCAAAGGTCAGTGAAGAGATGACGG yielded a PBM binding z-score of 6.57. AATATAGGGTCACTAGGCCAGAGTAGGTACGAAT showed a PBM binding z-score of 4.06. ATCTCTAGGTTACCAAGTTCAGTGAATGCCGAAC gave a PBM binding z-score of 5.85. ACTCGGAGGACAAAGGTCAGAGGTACGCCAGTGA was tested, and the PBM binding z-score was 3.52.
